Results filed as inconclusive are left out. A number with no mark means an inactive call. Calls come from the whole dose curve; as a rule, active = well fitted activation curve with a large enough effect; inconclusive = small, poorly fitted or top-dose-only effect; inactive = flat fitted curve, though single readings scatter.
assay: Primary redox qHTS assay for identification of artifact compounds. (AID 1845223); details: Amplex Red/HRP redox cycling with DTT, fluorescence; series mostly up to 53.8 µM; redox activity (% of DA3003): at the top concentration;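 note: 0% = DMSO and 100% = reference compound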
Outline: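 Amplex Red (25 uM) and HRP (250 mU/mL) in HBSS, with compounds for 15 min, then 250 uM DTT for 30 min, room temperature, dark. Fluorescence 525/598 nm read; normalized to DMSO and 10 uM DA3003; Hill fit.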

Row | Structure (SMILES) | redox activity (% of DA3003)
1 | OCC(O)CN1CCN(c2ccccc2)CC1 (centres undefined) | -7.05%
2 | CCN(CC)CCNC(=O)c1cc(Cl)c(N)cc1OC | -1.54%
3 | CC(C(O)c1ccc(O)cc1)N1CCC(Cc2ccccc2)CC1 (centres undefined) | -1.26% [at 25.6 µM]
4 | CCN(CC)CCCC(C)Nc1c2ccc(Cl)cc2nc2ccc(OC)cc12 (centres undefined) | -0.0702% [at 25.6 µM]
5 | O=c1[nH]cnc2c1ncn2[C@@H]1O[C@H](CO)[C@@H](O)[C@H]1O | -4.46%
6 | CC(C)(C(=O)O)c1ccc(C(O)CCCN2CCC(C(O)(c3ccccc3)c3ccccc3)CC2)cc1 (centres undefined) | 8.41%
7 | O=C1Nc2ccc(Cl)cc2[C@@](C#CC2CC2)(C(F)(F)F)O1 | -2.37%
8 | CN1CCC[C@@H]1Cc1c[nH]c2ccc(CCS(=O)(=O)c3ccccc3)cc12 | -2.7%
9 | CCCCOc1cc(C(=O)OCCN(CC)CC)ccc1N | -7.1%
10 | COc1ccc2c(c1)C(=O)N(CCc1ccc(S(=O)(=O)NC(=O)NC3CCCCC3)cc1)C(=O)C2(C)C | 19.3%
11 | CN1CCOC(c2ccccc2)c2ccccc2C1 (centres undefined) | -1.58%
12 | CC(C)(O)c1ccccc1CC[C@@H](SCC1(CC(=O)O)CC1)c1cccc(/C=C/c2ccc3ccc(Cl)cc3n2)c1 | -3.86%
13 | Nc1ccc(S(=O)(=O)Nc2nccs2)cc1 | -2.35%
14 | CCN(CC)C(=O)Nc1ccc(OCC(O)CNC(C)(C)C)c(C(C)=O)c1 (centres undefined) | -0.0934%
15 | O=C(CCCN1CCN(c2ccccn2)CC1)c1ccc(F)cc1 | 18.9%
16 | Cc1cc(N)c2ccccc2[n+]1CCCCCCCCCC[n+]1c(C)cc(N)c2ccccc21 | -3.71%
17 | C[C@@H]1CN(c2c(F)c(F)c3c(=O)c(C(=O)O)cn(C4CC4)c3c2F)C[C@H](C)N1 | -2.75% [at 11.5 µM]
18 | C[C@@H]1C[C@H]2[C@@H]3C[C@H](F)C4=CC(=O)C=C[C@]4(C)[C@@]3(F)[C@@H](O)C[C@]2(C)[C@@]1(O)C(=O)CO | 1.29%
19 | CCCCc1ncc(/C=C(\Cc2cccs2)C(=O)O)n1Cc1ccc(C(=O)O)cc1 | -2.82%
